# Laboratory results from PubChem BioAssay (NCI).
# Compounds without any hit were thinned out: in the full panel of roughly 83,000, 20% have a hit.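 In brief: 96-well plates, 48 h treatment, single concentration, percent growth endpoint.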 Unmarked numbers belong to inactive results. The source made the active and inactive calls. How the source made its calls: active means growth percent below 10; inactive means the rest.
# Test system: HL-60(TB) leukemia
# Assay: NCI-60 one-dose screen, 48 h (100 = growth as untreated, 0 = no growth, -100 = all killed)
# Settings: 10 µM unless noted
row,Structure (SMILES),growth
1,CC(C)(CNC1CCCCC1)OC(=O)c1ccccc1,95.3%
2,COc1cc(-c2nn(-c3cccc(NC(=O)Nc4ccc(Cl)c(Cl)c4)c3)cc2-c2ccncc2)ccc1Cl,-18.1% (active)
3,Nc1n[nH]c2cccc(C#Cc3cccc(NC(=O)c4cc(F)cc(C(F)(F)F)c4)c3)c12,37.7%
4,O=C(/C=C(O)/C=C/c1cccc2[nH]ccc12)/C=C/c1cccc2[nH]ccc12,39.4%
5,Cn1cc(C(=O)NCCC(=N)N)cc1NC(=O)CN=C(N)N,102%
6,NCCCCCNc1noc(Cc2c[nH]c3cc(Br)ccc23)n1,-48.8% (active)
7,Cc1c(CN)cc(-c2ccc(Cl)cc2)n1-c1ccccc1,86.9%
8,COc1cc2c(/C=C3\C(=O)Nc4ccc(Br)cc43)c(Cl)n(C)c2cc1C,-13.1% (active)
9,O=C(/C=C/C12c3ccccc3C(c3ccccc31)C1C(=O)N(c3ccccc3)C(=O)C12)c1ccc(Cl)cc1 (centres undefined),10.7%
10,COc1cccc(-c2nc(-c3ccc(NC(=O)c4ccccc4)cc3)[nH]c2-c2ccnc(Br)c2)c1,-34% (active)
11,CCN(CC)CCSCCCNc1c2ccc(Cl)cc2nc2ccc(OC)cc12,-35.4% (active)
12,COc1cccc(/C=N/NC(=O)c2cnn3c2NC(c2ccccc2)C3)c1Oc1ccccc1 (centres undefined),74.6%
13,O=C(c1ccc(Cl)cc1)C1C(c2ccccc2)C1[N+](=O)[O-] (centres undefined),99.3%
14,O=C(CCCCNC(=O)c1nc(-c2ccccc2)n(-c2ccccc2)n1)NO,97%
15,COc1ccc2[nH]c(=O)c(CN3CCN(c4nccc(-c5ccc(Cl)cc5)n4)CC3)cc2c1,90.1%
16,CC(=O)N1N=C2N(Cc3ccccc3)C(=O)c3c(sc4c3CCCC4)N2C1c1cn(-c2ccccc2)nc1-c1ccc(Cl)cc1 (centres undefined),88.5%
17,O=C(NCc1ccccc1)C(Cl)Cl,95.9%
18,CCOC(=O)c1nnn(-c2no[n+]([O-])c2-c2ccc(OC)cc2)c1COc1cccc2cccnc12,-18.3% (active)
19,C/C(=N\NC(=O)c1ccc(C(C)(C)C)cc1)c1ccc(O)cc1O,9.36% (active)
20,Clc1cccc(CNc2c3ccccc3nc3ccccc23)c1,9.02% (active)

row,Structure (SMILES),growth
1,COc1ccc2c(c1)c(-c1nc(-c3cn(C)c4ncccc34)cs1)cn2CCN,55.7%
2,C#CCOC(=O)C(N)CS (centres undefined),120%
3,C/C(=N\OC(=O)Nc1cccc(Cl)c1)c1ccccc1,110%
4,O=C(O)c1ccc2c(c1Cl)C(=O)c1ccccc1C2=O,56.6%
5,Cc1cc(O)cc(-c2nn(C)cc2-c2cc(N3CCOCC3)nc(-c3cccnc3)n2)c1,14.8%
6,O=C(CCOCCNC(=O)COc1ccc2c(c1)OCC(c1ccc(F)cc1)C2=O)NCCCC(O)(P(=O)(O)O)P(=O)(O)O (centres undefined),104%
7,COc1ccc(CNc2ccc3nc(NC(=O)CN4CCCCCC4)sc3c2)cc1,47.4%
8,N#CC(C#N)N=Nc1ccc(Cl)cc1Cl,53%
9,COC(=O)C1(C)Cc2cc(OC(C)=O)c(OC(C)=O)cc2N1 (centres undefined),19.8%
10,Cc1ccc(/C(=N\N=C(N)N)c2ccccc2)cc1,-41.6% (active)
11,Cc1c(-c2ccc(O)cc2)n(Cc2ccc(OCCN3CCCCCC3)cc2)c2ccc(O)cc12,74.6%
12,COc1cc(Cl)ccc1C,107%
13,CNC=O,89.6%
14,S=c1nc2oc(-c3ccccc3)c(-c3ccccc3)c2c(/N=C\c2ccco2)[nH]1,87.2%
15,CC1(C)CC(O)CCCCCCOc2c(CN)cccc2NC(=O)c2nc(cnc2N)-c2ccc(cc2)S1(=O)=O (centres undefined),-49.3% (active)
16,C#C[C@@]1(O)[C@@H](CO)O[C@@H](n2cc(Cl)c3c(N)ncnc32)[C@@H]1O,-56.8% (active)
17,Oc1ccc(Cc2ccc(O)c3ncccc23)c2cccnc12,5.77% (active)
18,O=C(Nc1cnc(Nc2ccc(N3CCOCC3)nc2)nc1Oc1ccc(C(F)(F)F)cc1)c1ccncc1,98.6%
19,Cc1ccc(C)c2c1SC1=NNC(Oc3ccc(Cl)cc3)=C(C#N)C(=N)N12,122%
